Active and inactive are the calls of the source.
Legend:
[1] = small molecules captured by biotinylated probe aFSTL3 – biochemical, small-molecule microarray, fluorescence 635/667, stem cell growth factor project, primary screen (AID 1064); details: higher = more signal;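 further: measures binding of the biotinylated anti-FSTL3 antibody to printed compounds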
[2] = binders from COS7 lysate, DM2A8 probe, primary screen, torsin A project, cell lysate, small-molecule microarray, fluorescence 635/667 (AID 1065); details: higher = more signal, COS7 lysate expressing mutant human TOR1A
[3] = small molecules captured by biotinylated probe aFGF2 – biochemical, small-molecule microarray, fluorescence 635/667, stem cell growth factor project, primary screen (AID 1067); details: higher = more signal;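 further: measures binding of biotinylated aFGF2 protein to printed compounds on slides; z-score merges feature fluorescence and signal-to-noise across triplicate slides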
[4] = small molecules captured by biotinylated probe aFGF10 – biochemical, small-molecule microarray, fluorescence 635/667, stem cell growth factor project, primary screen (AID 1071); details: higher = more signal;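 further: score merges 667 nm spot intensity and signal to noise from triplicate slides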
[5] = target: Neurogenic locus notch homolog protein 2 (Homo sapiens) (UniProt Q04721); test: small molecules binding Notch2 protein – biochemical, small-molecule microarray, 635 nm fluorescence, stem cell growth factors, primary screen (AID 1073); details: higher = more signal
[6] = target: Pro-neuregulin-1, membrane-bound isoform (Homo sapiens) (UniProt Q02297); test: small molecules binding neuregulin-1 protein – biochemical, small-molecule microarray, fluorescence 635/667, psychiatric disease protein project, primary screen (AID 1075); details: NRG1 binding, 635 nm fluorescence, higher = more signal;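 further: score combines 667 nm spot fluorescence with signal to noise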
Chain of Pro-neuregulin-1, membrane-bound isoform (Homo sapiens) (Q02297 whole entry, looked up, the tested form may be a part, canonical isoform): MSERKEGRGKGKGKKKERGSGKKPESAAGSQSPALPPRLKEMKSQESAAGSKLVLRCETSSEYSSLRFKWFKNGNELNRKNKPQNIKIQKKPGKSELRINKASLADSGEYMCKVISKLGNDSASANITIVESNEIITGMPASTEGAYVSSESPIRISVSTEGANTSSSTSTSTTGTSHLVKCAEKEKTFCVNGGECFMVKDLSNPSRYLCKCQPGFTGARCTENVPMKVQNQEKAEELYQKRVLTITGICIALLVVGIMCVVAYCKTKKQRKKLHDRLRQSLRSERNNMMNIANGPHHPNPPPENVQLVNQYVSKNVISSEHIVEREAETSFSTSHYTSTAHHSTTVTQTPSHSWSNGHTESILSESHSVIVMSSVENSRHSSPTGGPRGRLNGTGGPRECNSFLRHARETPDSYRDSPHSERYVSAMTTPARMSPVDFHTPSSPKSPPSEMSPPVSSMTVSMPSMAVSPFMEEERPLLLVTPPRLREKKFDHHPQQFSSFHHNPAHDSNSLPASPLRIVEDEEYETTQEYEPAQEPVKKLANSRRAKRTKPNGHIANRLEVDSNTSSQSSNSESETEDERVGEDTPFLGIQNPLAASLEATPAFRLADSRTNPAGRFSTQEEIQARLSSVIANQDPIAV

[7] = tested on: Neuregulin-1 EGF-like domain; test: small molecules binding NRG1 EGF domain – biochemical, small-molecule microarray, 635 nm fluorescence, primary screen (AID 1081); details: higher = more signal;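 further: binding of the protein to compounds printed on small-molecule microarray slides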
[8] = FRG1 expression reporter modulators in myotubes – cell-based, C2C12 myotubes, firefly/Renilla luciferase, luminescence, FRG1 inhibition for FSHD, primary screen (AID 1084); details: FRG1 promoter luciferase, higher = more signal, called active from +8 up or from −8 down
[9] = small molecules captured by biotinylated probe aFST – biochemical, small-molecule microarray, fluorescence 635/667, stem cell growth factor project, primary screen (AID 1086); details: higher = more signal;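 further: score merges 667 nm fluorescence with signal-to-noise of each printed compound spot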
[10] = binders of probe aHhip on microarray, primary screen, stem cell growth factor project, biochemical, small-molecule microarray, fluorescence 635/667 (AID 1087); details: higher = more signal;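 further: score merges spot fluorescence at 667nm with spot signal to noise ratio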
[11] = tested on: PRMT1 (protein arginine N-methyltransferase 1); test: small molecules binding arginine methyltransferase PRMT1 – biochemical, small-molecule microarray, 635 nm fluorescence, primary screen (AID 1088); details: higher = more signal;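 further: binding of Prmt1 protein to compounds spotted on small-molecule microarray slides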
[12] = growth effects on S. cerevisiae YJM789 – YJM789 clinical isolate, OD600, 24 h, basal, primary screen (AID 1089); details: higher = more signal, called active from +8 up or from −8 down;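 further: growth of clinical yeast isolate S. cerevisiae YJM 789 seeded 1000 cells per well; test concentration not given here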
[13] = S. pombe growth modifiers, basal conditions – strain 972, OD600, 24 h, no modulator, primary screen (AID 1090);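 further: basal condition with compound alone and no growth modifier present; test concentration not given here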; details: S. pombe 972 growth, higher = more signal, called active from +8 up or from −8 down
[14] = budding yeast growth modifiers under rapamycin – strain BY4716, OD600, 96 h, primary screen (AID 1091); further: test concentration not given here; details: S. cerevisiae BY4716 + rapamycin, higher = more signal, called active from +8 up or from −8 down
[15] = target: Torsin-1A-interacting protein 2 (Homo sapiens) (UniProt Q8NFQ8); test: small molecules binding lysate-expressed LULL1 – cell lysate, human LULL1 lysate, 635/667 nm fluorescence, primary screen (AID 1092); details: small-molecule microarray, hLULL1 lysate binding, 635 nm fluorescence; higher = more signal;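 further: probe is lysate of COS7 cells overexpressing human LULL1; score merges per-feature 667 nm fluorescence with signal-to-noise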
Chain of Torsin-1A-interacting protein 2 (Homo sapiens) (Q8NFQ8 whole entry, looked up): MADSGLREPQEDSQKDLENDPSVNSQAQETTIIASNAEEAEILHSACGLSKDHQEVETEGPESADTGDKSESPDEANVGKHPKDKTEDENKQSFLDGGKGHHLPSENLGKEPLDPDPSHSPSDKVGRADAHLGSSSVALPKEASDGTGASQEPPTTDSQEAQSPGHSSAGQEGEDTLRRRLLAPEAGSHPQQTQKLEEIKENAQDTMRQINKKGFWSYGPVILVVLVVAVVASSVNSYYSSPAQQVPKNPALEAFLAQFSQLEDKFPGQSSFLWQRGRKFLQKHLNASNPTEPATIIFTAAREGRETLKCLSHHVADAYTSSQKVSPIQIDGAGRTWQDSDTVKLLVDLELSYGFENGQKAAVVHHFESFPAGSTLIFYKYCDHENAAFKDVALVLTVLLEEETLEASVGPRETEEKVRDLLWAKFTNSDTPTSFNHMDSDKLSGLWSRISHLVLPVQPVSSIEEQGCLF

[16] = optical density change of DRC41 E. coli – strain DRC41, OD650, 24 h, E. coli filamentation project, primary screen (AID 1093);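 further: MC1000 strain lacking acrAB efflux and sulA so SOS filamentation is blocked; test concentration not given here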; details: E. coli DRC41 growth, higher = more signal, called active from +8 up or from −8 down
[17] = probe aLefty2 binding to arrayed compounds – biochemical, biotinylated probe, 635/667 nm fluorescence, primary screen (AID 1094); details: small-molecule microarray, higher = more signal;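 further: score merges spot fluorescence near 667 nm with spot signal-to-noise ratio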
[18] = tested on: Noggin (protein binding on small-molecule microarray); test: small molecules binding Noggin protein – biochemical, 635/667 nm fluorescence, primary screen (AID 1095); details: 635 nm fluorescence, higher = more signal;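 further: score merges 667 nm feature fluorescence with signal to noise over triplicate slides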
[19] = target: Neurogenic locus notch homolog protein 3 (Homo sapiens) (UniProt Q9UM47); test: small molecules binding NOTCH3 protein – biochemical, 635/667 nm fluorescence, primary screen (AID 1096); details: small-molecule microarray, 635 nm fluorescence, higher = more signal
Chain of Neurogenic locus notch homolog protein 3 (Homo sapiens) (Q9UM47 whole entry, looked up): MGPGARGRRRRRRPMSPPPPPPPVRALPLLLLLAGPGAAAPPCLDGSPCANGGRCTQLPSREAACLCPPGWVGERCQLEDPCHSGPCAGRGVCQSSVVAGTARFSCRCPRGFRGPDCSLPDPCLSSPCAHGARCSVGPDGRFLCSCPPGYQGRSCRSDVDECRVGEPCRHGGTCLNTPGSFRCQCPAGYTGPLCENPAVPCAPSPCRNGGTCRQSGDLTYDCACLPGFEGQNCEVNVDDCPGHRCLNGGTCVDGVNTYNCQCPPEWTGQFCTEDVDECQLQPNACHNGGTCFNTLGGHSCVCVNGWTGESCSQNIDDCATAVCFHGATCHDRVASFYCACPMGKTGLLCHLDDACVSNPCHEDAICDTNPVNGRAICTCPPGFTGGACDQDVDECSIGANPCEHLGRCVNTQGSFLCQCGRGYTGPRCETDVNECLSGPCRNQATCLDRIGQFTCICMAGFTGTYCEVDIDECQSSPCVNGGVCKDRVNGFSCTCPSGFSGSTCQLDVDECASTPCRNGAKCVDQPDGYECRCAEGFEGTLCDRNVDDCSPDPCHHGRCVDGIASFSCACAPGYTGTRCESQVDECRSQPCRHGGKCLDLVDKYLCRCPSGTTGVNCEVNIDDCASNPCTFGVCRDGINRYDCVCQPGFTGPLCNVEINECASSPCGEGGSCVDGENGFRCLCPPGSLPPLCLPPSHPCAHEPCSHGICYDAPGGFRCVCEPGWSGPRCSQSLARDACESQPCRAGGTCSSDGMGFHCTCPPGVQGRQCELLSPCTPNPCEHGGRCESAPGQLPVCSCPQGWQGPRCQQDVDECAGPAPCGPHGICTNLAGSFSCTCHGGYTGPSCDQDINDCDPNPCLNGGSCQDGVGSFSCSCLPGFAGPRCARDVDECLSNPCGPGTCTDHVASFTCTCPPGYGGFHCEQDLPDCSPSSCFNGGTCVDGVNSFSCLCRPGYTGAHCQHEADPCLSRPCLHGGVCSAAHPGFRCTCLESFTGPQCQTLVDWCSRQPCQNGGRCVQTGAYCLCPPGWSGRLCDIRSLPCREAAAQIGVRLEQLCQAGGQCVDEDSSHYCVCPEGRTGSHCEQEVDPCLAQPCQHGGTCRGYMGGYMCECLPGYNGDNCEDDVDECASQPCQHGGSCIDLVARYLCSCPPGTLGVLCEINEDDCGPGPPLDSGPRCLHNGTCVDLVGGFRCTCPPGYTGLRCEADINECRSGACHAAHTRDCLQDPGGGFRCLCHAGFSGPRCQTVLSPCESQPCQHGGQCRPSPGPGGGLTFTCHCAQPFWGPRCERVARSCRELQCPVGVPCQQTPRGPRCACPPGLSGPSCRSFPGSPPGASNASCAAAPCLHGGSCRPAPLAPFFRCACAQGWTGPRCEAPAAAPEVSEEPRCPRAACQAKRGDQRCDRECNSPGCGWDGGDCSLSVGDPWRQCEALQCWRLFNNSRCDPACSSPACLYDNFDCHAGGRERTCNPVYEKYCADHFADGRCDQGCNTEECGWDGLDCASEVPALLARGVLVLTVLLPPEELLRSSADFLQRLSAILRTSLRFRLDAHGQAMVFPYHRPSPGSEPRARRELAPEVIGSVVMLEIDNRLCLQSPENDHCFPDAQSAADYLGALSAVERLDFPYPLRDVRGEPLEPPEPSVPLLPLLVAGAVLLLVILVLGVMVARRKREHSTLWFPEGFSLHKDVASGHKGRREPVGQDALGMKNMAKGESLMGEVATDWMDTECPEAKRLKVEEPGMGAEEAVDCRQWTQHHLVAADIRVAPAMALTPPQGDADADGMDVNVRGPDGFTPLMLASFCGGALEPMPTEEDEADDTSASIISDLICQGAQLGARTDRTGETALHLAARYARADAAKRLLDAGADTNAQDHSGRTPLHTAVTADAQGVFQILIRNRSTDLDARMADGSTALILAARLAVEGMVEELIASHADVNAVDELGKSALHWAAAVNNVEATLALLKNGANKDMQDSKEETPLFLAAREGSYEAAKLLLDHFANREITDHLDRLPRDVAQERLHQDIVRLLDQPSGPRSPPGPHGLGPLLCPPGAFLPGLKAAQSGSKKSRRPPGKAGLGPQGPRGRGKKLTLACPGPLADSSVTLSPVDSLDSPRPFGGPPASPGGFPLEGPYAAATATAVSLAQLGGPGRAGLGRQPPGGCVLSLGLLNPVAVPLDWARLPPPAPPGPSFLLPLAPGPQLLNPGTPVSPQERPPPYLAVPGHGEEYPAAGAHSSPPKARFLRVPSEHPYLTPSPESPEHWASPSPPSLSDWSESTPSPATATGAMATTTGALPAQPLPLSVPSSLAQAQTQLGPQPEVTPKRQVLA

[20] = probe aEGFR binding to arrayed compounds – biochemical, biotinylated probe, 635/667 nm fluorescence, primary screen (AID 1097); details: small-molecule microarray, higher = more signal;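 further: probe is a biotinylated anti-EGFR antibody binding compounds printed on slides; score combines fluorescence near 667 nm and signal to noise of each spot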

Row | Compound | composite z-score [1] | composite z-score [2] | composite z-score [3] | composite z-score [4] | composite z-score [5] | composite z-score [6] | composite z-score [7] | z-score [8] | composite z-score [9] | composite z-score [10] | composite z-score [11] | z-score [12] | z-score [13] | z-score [14] | composite z-score [15] | z-score [16] | composite z-score [17] | composite z-score [18] | composite z-score [19] | composite z-score [20]
1 | CCCCCCC#C[Si](O[C@H](c1ccccc1)c1cn([C@H](CO)Cc2ccccc2)nn1)(C(C)C)C(C)C | -0.206 | 0.0423 | -0.142 | 0.296 | -0.39 | -0.138 | 1 | -0.334 (inactive) | -0.682 | -0.0324 | 1.55 | -2.3 (inactive) | -16.2 (active) | -1.57 (inactive) | 1.7 | 1.16 (inactive) | -0.198 | 0.0817 | -0.0029 | -0.115
2 | CN1C(=O)C2C=CC(C(O)c3ccccc3)N(Nc3ccccc3)C2C1=O (stereo not given) | 0.527 | -0.214 | 0.0444 | -1.06 | -0.0125 | 0.151 | 0.547 | 0.527 (inactive) | 0.261 | -0.301 | 0.47 | -0.124 (inactive) | 0.807 (inactive) | 0.646 (inactive) | 2.71 | -1.79 (inactive) | 0.0105 | -1.09 | -0.557 | -0.0828
3 | CN1C(=O)C2C=CC(C(O)C3CC=CCC3)N(NC(=O)OC(C)(C)C)C2C1=O (stereo not given) | -0.138 | 0.23 | 0.218 | 0.752 | 1.29 | 1.64 | 1.21 | 2.23 (inactive) | 0.879 | -0.0296 | 1.14 | 0.0125 (inactive) | 0.826 (inactive) | 0.259 (inactive) | 3.54 | -1.16 (inactive) | -0.0379 | 0.532 | 0.95 | -0.0197
4 | CC(C)(C)OC(=O)CC[C@]12N=C(c3ccc(OCCCO)cc3)O[C@H]1c1ccccc1N(CCS(=O)(=O)c1ccccc1)C2=O | 0.144 | 0.433 | -0.0024 | 0.137 | 1.42 | 0.882 | 1.26 | 0.281 (inactive) | 0.682 | 0.0139 | 1.55 | 1.03 (inactive) | 1.65 (inactive) | 0.246 (inactive) | 3.17 | 0.522 (inactive) | 0.101 | 0.905 | 1.1 | 0.0288
5 | C=CCOC(=O)[C@H]1[C@@H]2C(=O)O[C@@H](c3ccccc3)[C@@H](c3ccccc3)N2[C@@H](c2ccc(OCCOC(=O)[C@@H]3C[C@@H]4C(=O)N[C@@H](CCCCN(C)C)C(=O)N4[C@@H]3c3ccc(O)cc3)cc2)[C@]12C(=O)Nc1ccc(I)cc12 | -0.617 | 1.04 | -0.0468 | 0.589 | 0.766 | 1.27 | 1.33 | -0.694 (inactive) | 0.429 | -0.112 | 1.46 | 1.36 (inactive) | -1.09 (inactive) | 1.52 (inactive) | 2.77 | -1.34 (inactive) | -0.0823 | 1.51 | 1.05 | 0.0752
6 | C=C[C@H](COC(C)=O)N(C(=O)OC(C)(C)C)S(=O)(=O)c1ccc(Br)cc1 | 0.726 | 0.303 | 0.278 | 0.348 | 1.33 | -0.243 | 0.652 | -1.89 (inactive) | 1.23 | 0.32 | 0.616 | 0.0834 (inactive) | -1.25 (inactive) | 0.239 (inactive) | 0.597 | 1.47 (inactive) | 0.518 | 1.09 | 0.0585 | 0.545
7 | C=CC[C@@]1(C(=O)NCc2ccccc2)N=C(c2ccc(OCCCO)cc2)O[C@@H]1c1ccccc1N=[N+]=[N-] | 0.127 | 0.852 | 0.071 | 0.942 | 1.44 | 1.74 | 1.27 | 0.206 (inactive) | 1.31 | 0.111 | 1.54 | 0.158 (inactive) | 0.178 (inactive) | 2.21 (inactive) | 3.55 | 0.266 (inactive) | 0.252 | 0.8 | 1.09 | 0.006
8 | COC(=O)[C@@]1(Cc2ccccc2)[C@H]2c3cc(C(=O)N4CCCC4)n(Cc4cccc5ccccc45)c3C[C@H]2CN1C(=O)c1ccccc1 | 1.79 | 0.0848 | 0.705 | 0.913 | 1.63 | 1.49 | 1.21 | -0.165 (inactive) | 2.03 | 0.869 | -1.59 | 0.506 (inactive) | 1.56 (inactive) | 1.43 (inactive) | 2.54 | -0.395 (inactive) | 1.29 | -0.685 | 0.943 | 0.891
9 | [N-]=[N+]=NCc1ccccc1[C@@H]1OC(c2ccc(OCCCO)cc2)=N[C@]1(Cc1ccccc1N=[N+]=[N-])C(=O)N1CCOCC1 | 0.36 | 0.485 | 0.321 | 0.636 | 1.66 | 1.77 | 1.1 | -0.825 (inactive) | 1.08 | -0.0994 | 1.55 | -1.29 (inactive) | -1.59 (inactive) | 4.14 (inactive) | 3.25 | -0.667 (inactive) | 0.295 | 1.04 | 1.04 | 0.246
10 | C=CCC(OC(C)=O)[C@@H]1[C@@H](N(Cc2ccc(-c3cccc(C(F)(F)F)c3)o2)C(=O)Cc2ccc(F)cc2)c2cc(OCCCO)ccc2N1C(=O)Cc1ccc(OC)cc1 (stereo not given in full) | -0.0361 | -0.162 | -0.0971 | 0.318 | -0.944 | -0.14 | -0.751 | -0.373 (inactive) | -0.26 | -0.164 | -2.39 | -0.973 (inactive) | 0.0138 (inactive) | -0.982 (inactive) | -2.02 | -0.0261 (inactive) | 0.454 | -0.137 | -1.08 | -0.195
